Compounds with a hit are over-represented: about 10% of the library has one in this group of screens.
BAZ2B block: qHTS Assay for Inhibitors of BAZ2B | Potency, µM (doses to about 114 µM), most hits filed as inhibitors | AlphaScreen BAZ2B-H3K14Ac peptide displacement | 360,000 compounds, 4.4% hits | Bromodomain adjacent to zinc finger domain protein 2B (Homo sapiens), Q9UIF8; further: nearly all actives have a fitted effect of over 60% in size
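In this displacement format the biotinylated H3(5-23) peptide acetylated at Lys14 serves as ligand at 50 nM, with BAZ2B at 50 nM in PBS pH 7.4 containing 0.01% Tween-20. Donor and acceptor beads are 10 ug/mL final.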
Six1-Eya2 blk: qHTS Assay for Inhibitors of the Six1/Eya2 Interaction; Homeobox protein SIX1 (Homo sapiens) + Protein phosphatase EYA2 (Homo sapiens), …; AlphaScreen GST-Six1/His-Eya2 binding, biochemical; stronger effect = lower value; activity change, % (no concentration beside the values); 360,000 compounds, 0.56% hits; AID 651725, 2012; in the data active means activity change below about -65%; inconclusive means mostly about -30% to -63%
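AlphaScreen with GST-Six1 and His-Eya2 (5X mix: 250 nM and 500 nM), glutathione donor and nickel acceptor beads; buffer 50 mM Tris pH 8.0, 300 mM NaCl, 1 mM TCEP; 1 h at 37 C in the dark.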
JMJD2A Tudor inh: qHTS Assay for Inhibitors of JMJD2A-Tudor Domain; Potency, µM (highest dose often 114 µM), hits mostly inhibitors; Lysine-specific demethylase 4A (Homo sapiens), O75164; AID 504339, 2011; AlphaScreen JMJD2A-Tudor / H3K4me3 peptide binding; 390,000 compounds, 4.4% hits; further: nearly all actives have a fitted effect of over 50% in size
G9a block: qHTS Assay for Inhibitors of Histone Lysine Methyltransferase G9a | G9a H3K9 monomethylation, AlphaScreen, 2 h | 350,000 compounds, 8.8% hits | Potency, µM (series often up to 102 µM), hits mostly inhibitors | AID 504332, 2011; further: nearly all actives have a fitted effect of over 75% in size
Target sequence (Q96KQ7 913-1193 limits assumed): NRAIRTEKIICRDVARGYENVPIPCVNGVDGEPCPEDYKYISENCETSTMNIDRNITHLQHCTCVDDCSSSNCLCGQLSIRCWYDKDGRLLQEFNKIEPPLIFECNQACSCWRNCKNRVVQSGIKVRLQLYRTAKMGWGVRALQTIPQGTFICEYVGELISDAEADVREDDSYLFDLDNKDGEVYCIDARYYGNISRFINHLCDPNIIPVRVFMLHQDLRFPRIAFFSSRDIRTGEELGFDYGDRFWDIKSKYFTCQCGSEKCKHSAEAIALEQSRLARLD
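Methyltransferase reactions run at room temperature for 2 h (20 nM enzyme, 500 nM biotin-H3K9 peptide, 20 uM SAM) after a 15 min compound preincubation; product detected by AlphaScreen beads and anti-H3K9me1 antibody.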
CtBP-E1A inh: qHTS Assay for Inhibitors of the CtBP/E1A Interaction | CtBP / adenovirus E1A interaction (AlphaScreen) | AlphaScreen GST-E1A/His-CtBP binding, 1536-well; stronger effect = lower value | activity change, % (concentration not given with the values) | 340,000 compounds, 0.49% hits | AID 651724, 2012; in the data active means activity change below about -65%; inconclusive means mostly about -30% to -63%
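AlphaScreen with 125 nM GST-E1A and 125 nM His-CtBP (5X stocks) in Tris pH 8.0, 300 mM NaCl, BSA, Tween 20, TCEP. Compounds preincubated 2 h at 37 deg C, then glutathione donor/nickel acceptor beads added for 1 h at 37 deg C in dark.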
HP1b chromo inh: HTS for Inhibitors of HP1-beta Chromodomain Interactions with Methylated Histone Tails | AlphaScreen HP1-beta / biotin-H3K9me3 peptide binding | Potency, µM (doses to about 114 µM), actives largely listed as inhibitors | 390,000 compounds, 0.56% hits; further: nearly all actives have a fitted effect of over 70% in size
Target sequence (P83916 whole entry, looked up): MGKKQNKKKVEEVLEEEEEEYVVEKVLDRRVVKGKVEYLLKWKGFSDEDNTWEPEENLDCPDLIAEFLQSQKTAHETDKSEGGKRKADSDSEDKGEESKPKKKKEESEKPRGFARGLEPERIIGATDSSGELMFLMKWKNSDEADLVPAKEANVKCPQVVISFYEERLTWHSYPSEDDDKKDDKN
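AlphaScreen: HP1-beta (50 nM) preformed 30 min with biotin-H3(1-18)K9me3 peptide (50 nM) in PBS pH 7.4, 0.01% Tween-20. Compound added for 30 min at RT, then streptavidin donor/nickel chelate acceptor beads (10 ug/mL) for 30 min.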
Large screens that a line does not name were inactive; ! = not active in a repeat. Unless noted, the call rests on the fitted dose curve; in most records, active means well fitted inhibition curve with a large enough effect; inconclusive means small, poorly fitted or top-dose-only effect; inactive means no such curve, though single readings can be large or run the other way.

CCc1cccc(Nc2ncnc3onc(-c4ccc(F)cc4)c23)c1	none (no result: Six1-Eya2 blk, CtBP-E1A inh)
Cc1cc(C(=O)C(C)Sc2cccc[n+]2[O-])c(C)n1-c1ccc(Cl)cc1 (stereo not drawn)	G9a block 40µM
COc1cc2c(cc1OC)C(c1cc(Br)ccc1O)N(C(C)=O)CC2 (stereo not drawn)	none (no result: BAZ2B block, G9a block)
COc1ccc(OC)c(/C=N/c2oc(-c3ccco3)c(-c3ccco3)c2C#N)c1	JMJD2A Tudor inh 50µM, G9a block 32µM, HP1b chromo inh inconclusive
Cc1ccc(/C=N/NC(=O)c2cccc(S(=O)(=O)Nc3ccccc3Cl)c2)s1	Six1-Eya2 blk inconclusive, JMJD2A Tudor inh inconclusive, G9a block 50µM, CtBP-E1A inh inconclusive
Cc1ccc(NC(=O)c2ccc3c(O)c(S(=O)(=O)c4ccc(Cl)cc4)c(=O)[nH]c3c2)cc1	none (no result: Six1-Eya2 blk, CtBP-E1A inh)
C[N+]1(CCn2ccc3ccccc32)CCCCC1	JMJD2A Tudor inh 25µM, G9a block 50µM (no result: CtBP-E1A inh)
O=C(N/N=C/c1ccncc1)c1cccc(S(=O)(=O)Nc2ccc(Cl)cc2)c1	BAZ2B block 20µM
O=C(N/N=C/c1cc([N+](=O)[O-])ccc1O)C(O)(c1ccccc1)c1ccccc1	BAZ2B block inconclusive, Six1-Eya2 blk inconclusive, JMJD2A Tudor inh 79µM, CtBP-E1A inh inconclusive (no result: G9a block)
O=C1CC(N(O)c2ccccc2)C(=O)N1c1ccc(Cl)c(Cl)c1 (stereo not drawn)	G9a block 50µM (no result: CtBP-E1A inh)
Cc1ccc(CN2CCN(C3CCN(C(=O)Nc4ccccc4C(F)(F)F)CC3)C(=O)C2=O)cc1	none (no result: Six1-Eya2 blk, CtBP-E1A inh)
O=S(=O)(Nc1cccc(-c2ccc(N3CCCCCC3)nn2)c1)c1cccc(F)c1	G9a block 31.6µM! (no result: CtBP-E1A inh)
COc1ccc(/C=N/NC(=O)c2nn(-c3ccccc3)c(=O)c3c(N)scc23)cc1	BAZ2B block 40µM, Six1-Eya2 blk inconclusive, JMJD2A Tudor inh 5.6µM, G9a block 0.35µM, HP1b chromo inh inconclusive
COc1cccc(Cn2c(=O)c(-c3cc(F)cc(F)c3)nc3cnc(N4CCNCC4)nc32)c1	none (no result: BAZ2B block, Six1-Eya2 blk, JMJD2A Tudor inh, CtBP-E1A inh, HP1b chromo inh)
COc1ccccc1CCNC(=O)C(=O)NCC(c1ccco1)S(=O)(=O)c1ccccc1 (stereo not drawn)	none (no result: Six1-Eya2 blk, CtBP-E1A inh)
COC(=O)c1ccccc1NC(=S)NC(=O)COc1ccccc1	G9a block inconclusive
O=C(NN1C(=O)/C(=C/C=C/c2ccco2)SC1=S)c1ccncc1	BAZ2B block 5.62µM, Six1-Eya2 blk inconclusive, JMJD2A Tudor inh 14.1µM, G9a block 3.98µM, HP1b chromo inh 12.6µM
CC1=C(c2ccc(C(C)C)cc2)S(=O)(=O)N=C1N1CCC(C(=O)NCc2ccco2)CC1	none (no result: Six1-Eya2 blk, CtBP-E1A inh)
c1ccc2c(c1)oc1c(NCCCn3ccnc3)ncnc12	BAZ2B block inconclusive
COc1ccc(Cl)cc1C(=O)NCC(c1ccc(N(C)C)cc1)N1CCCC1 (stereo not drawn)	none (no result: Six1-Eya2 blk, CtBP-E1A inh)
Cc1nn(C)c(C)c1S(=O)(=O)N(CC(=O)NCCc1ccccc1)c1ccc(C(C)C)cc1	none (no result: Six1-Eya2 blk, CtBP-E1A inh)
OCc1ccc(-c2nn(Cc3ccccc3)c3ccccc23)o1	BAZ2B block 40µM, G9a block 21µM
CC1=C(C(=O)OC2CCCCCC2)C(c2cccc(Cl)c2)CC(=O)N1 (stereo not drawn)	G9a block inconclusive (no result: Six1-Eya2 blk, CtBP-E1A inh)
CCN(C(=O)CSc1nnc(-c2ccc(F)cc2)c2ccccc12)C1CCS(=O)(=O)C1 (stereo not drawn)	G9a block 35µM
CCCn1nnnc1NCc1ccc(N(CC)CC)cc1	BAZ2B block inconclusive, G9a block 16µM (no result: CtBP-E1A inh)
S=c1[nH]nc(-c2ccco2)n1-c1ccc(Cl)cc1	JMJD2A Tudor inh 32µM, G9a block inconclusive
C(=NN1CCCCCC1)c1cccc2ccccc12	JMJD2A Tudor inh 50µM, HP1b chromo inh inconclusive (no result: BAZ2B block, G9a block)
Cc1ccc(C(c2sc3ncnn3c2O)N2CCC(C)CC2)cc1 (stereo not drawn)	none
N#CC(=C1CCCC1)c1nc(-c2ccccc2O)cs1	G9a block 35µM
O=C(O)c1cc([N+](=O)[O-])ccc1Nc1ccccc1	none
CN(C)CCCN(C(=O)COc1ccc(Cl)cc1)c1nc2cc3c(cc2s1)OCO3	BAZ2B block inconclusive, JMJD2A Tudor inh inconclusive, G9a block 71µM
Fc1ccc(C(c2nnnn2Cc2cccs2)N2CCN(C3CCCC3)CC2)cc1 (stereo not drawn)	BAZ2B block inconclusive
Cc1cc(Cl)c(OCCCN2CCCCC2)c(Br)c1	BAZ2B block 50µM, JMJD2A Tudor inh 28µM, G9a block inconclusive, HP1b chromo inh inconclusive
COC(=O)c1sccc1S(=O)(=O)N(CC(=O)NCc1ccccc1)c1ccc(C)c(C)c1	none (no result: Six1-Eya2 blk, CtBP-E1A inh)
CC(C)(C)c1ccc(OCC(=O)NCC2(N3CCOCC3)CCCCC2)cc1	none (no result: Six1-Eya2 blk, CtBP-E1A inh)
Cc1ccc(S(=O)(=O)Nc2cccc3ncccc23)s1	BAZ2B block inconclusive, Six1-Eya2 blk -86, CtBP-E1A inh -81
CC(=O)OCCOc1nc(NC(C)C)nc(NC(C)C)n1	JMJD2A Tudor inh 79µM, G9a block inconclusive
Cn1cccc1CNC(=S)Nc1cc(F)cc(F)c1	BAZ2B block inconclusive
COCCn1c(-c2ccc(-c3ccc([N+](=O)[O-])cc3Br)o2)nc2c1c(=O)[nH]c(=O)n2CC(C)C	G9a block 35.5µM
COc1cc(C2/C(=C(\O)c3ccc4c(c3)CC(C)O4)C(=O)C(=O)N2CCN2CCOCC2)cc(OC)c1OC (stereo not drawn)	JMJD2A Tudor inh inconclusive, G9a block 71µM
Cc1c(C(=O)N2CCCC2)oc2c1-c1nn(CC(=O)NCc3cccc(Br)c3)cc1CC2	G9a block inconclusive (no result: Six1-Eya2 blk, CtBP-E1A inh)
CCc1ccc(C(O)(c2ccccc2OC)C(CN2CCOCC2)c2ccccc2)cc1 (stereo not drawn)	G9a block 45µM (no result: BAZ2B block)
COc1ccc(-c2ccc(NC(=O)c3ccco3)cc2)nn1	G9a block 40µM
CCOc1ccc(NC2=NCC(=O)N2CCc2ccccc2)cc1	BAZ2B block 79µM, G9a block inconclusive
Cc1cccc(Nc2nnc(SCC(=O)N(C)C3CCS(=O)(=O)C3)s2)c1C (stereo not drawn)	none
CCc1ccccc1N(CC)C(=O)c1c(C)oc2ncnc(N3CCOCC3)c12	none (no result: Six1-Eya2 blk, CtBP-E1A inh)
O=C1N=C(N2CCCC2C(=O)O)S/C1=C\c1ccco1 (stereo not drawn)	BAZ2B block 79.4µM, JMJD2A Tudor inh inconclusive, G9a block 25.1µM, HP1b chromo inh inconclusive (no result: CtBP-E1A inh)

Bioassay records deposited in PubChem BioAssay by National Center for Advancing Translational Sciences (NCATS).
